Data reported in PubChem BioAssay (NCI).
Values joined by “and” are separate entries in the source; they are usually repeats but may differ in a detail not shown here. Identical values can stand only once. Compounds without any hit were thinned out: in the full panel of roughly 83,000, 20% have a hit.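 Values shown are percent growth following 48 h exposure of cells in 96-well plates to a single concentration of compound; below 10 was considered active.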 Values without a mark were called inactive. Active and inactive are the calls of the source.

Tested on: BT-549 breast
Assay: NCI-60 one-dose screen, 48 h (100 = growth as untreated, 0 = no growth, -100 = all killed)
Settings: 10 µM unless noted

Row | SMILES | growth
1 | N#CC(C#N)=C(C#N)C#N | 104%
2 | CC(C)CCC1C(=O)NC(=O)NC1=O | 100%
3 | COc1ccc(N)cc1N | 112%
4 | CC1OC(=O)C(C(C)C)NC(=O)C(C(C)C)OC(=O)C(C(C)C)NC(=O)C(C)OC(=O)C(C(C)C)NC(=O)C(C(C)C)OC(=O)C(C(C)C)NC(=O)C(C)OC(=O)C(C(C)C)NC(=O)C(C(C)C)OC(=O)C(C(C)C)NC1=O (stereo unspecified) | -42.5% (active)
5 | C[C@H](O)CCC(=O)c1ccoc1 | 118%
6 | CCCCCCCCCCCCCCCCCC1OCC(COC(=O)O[C@@H](C(=O)O[C@H]2C[C@@]3(O)[C@@H](OC(=O)c4ccccc4)[C@@H]4[C@]5(OC(C)=O)CO[C@@H]5C[C@H](O)[C@@]4(C)C(=O)[C@H](OC(C)=O)C(=C2C)C3(C)C)[C@@H](NC(=O)c2ccccc2)c2ccccc2)O1 (stereo partly specified) | 58.8%
7 | O=c1[nH]c(=O)[nH]c(=O)[nH]1 | 145%
8 | O=CC1(c2ccccc2)CCN(Cc2ccccc2)CC1 | 106%
9 | CC(=O)c1cccc(S(=O)(=O)F)c1 | 88.8%
10 | CC(=O)Nc1nc2c(s1)C1=CC[C@H]3[C@@H]4CC[C@H](OC(C)=O)[C@@]4(C)CC[C@@H]3[C@@]1(C)CC2 | 39.2%
11 | CC1=CC(=O)CCC12CCOC2=O (stereo unspecified) | 90.5%
12 | CCC1CCC(=O)O1 (stereo unspecified) | 116% and 129%
13 | CN(C)C(=S)SSC(=S)N(C)C | 101% and 111%
14 | ClC1OC(Cl)(Cl)C(Cl)(Cl)OC1(Cl)Cl (stereo unspecified) | 84.4%
15 | COc1ccc(N)cc1OC | 99.8%

Tested on: MDA-MB-435 melanoma
Assay: as above
Settings: 10 µM unless noted

Row | SMILES | growth
16 | N#CC(C#N)=Cc1cccc(F)c1 | 107%
17 | CN(C)c1ccc(C=C2C(=O)NC(=O)NC2=O)cc1 | 111%
18 | [N-]=[N+]=CC(=O)CCC(=O)C=[N+]=[N-] | 113%
19 | CC1=C2[C@H]3OC(=O)[C@@H](C)[C@@H]3CC[C@@]2(C)C=CC1=O | 115%
20 | O=[N+]([O-])c1ccc2scc3c4ccccc4nc-3c2c1 | -2.05% (active)
21 | Cc1cc(NC(=O)NCCCOc2ccc(N3C(N)=NC(N)=NC3(C)C)cc2Cl)ccc1S(=O)(=O)F | 27.7%
22 | Nc1c(Cl)c(Cl)nc(C(=O)O)c1Cl | 106%
23 | Cn1cc(C(=O)C[n+]2ccccc2)c2ccccc21 | 105%
24 | Nc1nc(=S)nc(N)[nH]1 | 105%
25 | C[C@]12CCC(=O)C[C@@H]1CC[C@@H]1[C@@H]2CC[C@]2(C)[C@@H](OC(=O)N(CCCl)N=O)CC[C@@H]12 | 25.9%
26 | NC1CN2CCC1CC2 (stereo unspecified) | 104%
27 | O=C(O)C1C(C(=O)O)C2(Cl)C(Cl)=C(Cl)C1(Cl)C2(Cl)Cl (stereo unspecified) | 100% and 106%
28 | O=C1NC(=O)C(=C/C=C/c2ccccc2)C(=O)N1 | 3.9% (active)
29 | c1ccc(CCN2CCCCC2)nc1 | 100%
30 | O=[N+]([O-])c1cc(Br)c(O)c(Br)c1 | 111%
31 | Cc1cc(Br)c([N+](=O)[O-])cc1[N+](=O)[O-] | 96.3%
32 | C[C@]12CC[C@@H](OC(=O)N(CCCl)N=O)C[C@@H]1CC[C@@H]1[C@@H]2CC[C@]2(C)C(=O)CC[C@@H]12 | 64.5%
33 | CCOC(=O)C1C(C=C(C)C)C1(C)C (stereo unspecified) | 102%

Row | SMILES | growth
34 | N[C@@H](CCC(=O)CCl)C(=O)O | 103% [20 µM]
35 | Oc1ccc(O)c(Cl)c1 | 102% and 109%
36 | CC(C)c1cccc(C(C)C)c1O | 104% and 100%
37 | N#CC(C#N)=C(C#N)C#N | 107%
38 | CC(C)CCC1C(=O)NC(=O)NC1=O | 99.7%
39 | COc1ccc(N)cc1N | 122%
40 | CC1OC(=O)C(C(C)C)NC(=O)C(C(C)C)OC(=O)C(C(C)C)NC(=O)C(C)OC(=O)C(C(C)C)NC(=O)C(C(C)C)OC(=O)C(C(C)C)NC(=O)C(C)OC(=O)C(C(C)C)NC(=O)C(C(C)C)OC(=O)C(C(C)C)NC1=O (stereo unspecified) | 3.94% (active)
41 | C[C@H](O)CCC(=O)c1ccoc1 | 112%
42 | CCCCCCCCCCCCCCCCCC1OCC(COC(=O)O[C@@H](C(=O)O[C@H]2C[C@@]3(O)[C@@H](OC(=O)c4ccccc4)[C@@H]4[C@]5(OC(C)=O)CO[C@@H]5C[C@H](O)[C@@]4(C)C(=O)[C@H](OC(C)=O)C(=C2C)C3(C)C)[C@@H](NC(=O)c2ccccc2)c2ccccc2)O1 (stereo partly specified) | -71.2% (active)
43 | O=c1[nH]c(=O)[nH]c(=O)[nH]1 | 114%
44 | O=CC1(c2ccccc2)CCN(Cc2ccccc2)CC1 | 98.5%
45 | CC(=O)c1cccc(S(=O)(=O)F)c1 | 97.8%
46 | CC(=O)Nc1nc2c(s1)C1=CC[C@H]3[C@@H]4CC[C@H](OC(C)=O)[C@@]4(C)CC[C@@H]3[C@@]1(C)CC2 | 4.51% (active)
47 | CC1=CC(=O)CCC12CCOC2=O (stereo unspecified) | 95.5%
48 | CCC1CCC(=O)O1 (stereo unspecified) | 109%
49 | CN(C)C(=S)SSC(=S)N(C)C | 97.3%
50 | ClC1OC(Cl)(Cl)C(Cl)(Cl)OC1(Cl)Cl (stereo unspecified) | 101%
51 | COc1ccc(N)cc1OC | 103%
